Compound activity as filed in PubChem BioAssay.
A549 tox-1 – counter-screen for Nrf2 inhibitors: cytotoxicity in A549 cells | A549 ARE-Fluc cells, CellTiter-Fluor viability, 18-24 h | Potency, µM (doses to about 46 µM), hits mostly inhibitors | 390,000 compounds, 0.16% hits
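A549 ARE_Fluc cells in 5% FBS OPTI-MEM were exposed to compounds in concentration-response for 18-24 h at 37 deg C. Viability was read by CellTiter-Fluor fluorescence (Ex 405/Em 525) after 30 min, before the luciferase read.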
ATXN2 expr inh – ATXN2 expression inhibition; HEK-293 ATXN2-luciferase reporter, luminescence, 24 h; Potency, µM (top dose mostly 57 µM), usual class: inhibitors; 360,000 compounds, 0.72% hits; AID 1745845; note: nearly all actives have a fitted effect of over 55% in size
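qHTS (up to 57 uM final) was run with 24 h compound exposure of reporter cells at 37 °C. Each well was multiplexed: SteadyGlo luminescence measured ATXN2-luciferase expression after a fluorogenic Gly-Phe-AFC viability readout (25 uM final).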
S2 tox – reduces viability in counter-screen for ATXN expression inhibitors; S2 cells (HEK-293 line with an ATXN2-luciferase reporter) viability, CellTiter-Fluor protease fluorescence, 24 h; Potency, µM (highest dose often 56.7 µM), hits mostly cytotoxic; 400,000 compounds, 0.49% hits; AID 651635; note: nearly all actives have a fitted effect of over 40% in size
TGFb inhibitor – inhibitors of TGF-b signaling; HepG2 CAGA-GFP TGF-b/SMAD3 reporter, GFP fluorescence, 18 h; TGF-beta stimulated, 500 pg/mL final; Potency, µM (top dose mostly 46.1 µM), hits mostly inhibitors; 410,000 compounds, 1.2% hits; note: nearly all actives have a fitted effect of over 65% in size
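HEPG2 CAGA-GFP, 1000 cells/well; 2 h settle, 37 C; cpd via pin tool; TGF-b 500 pg/mL final; 18 h, 37 C; GFP imaging ex488/em500-530; %Activity normalised to -TGF-b and +DMSO controls; CRC fit, curve class.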
Nrf2 inh – Nrf2 pathway inhibition; A549 ARE-Fluc reporter, luciferase luminescence, 18-24 h; Potency, µM (top dose mostly 46 µM), hits mostly inhibitors; 360,000 compounds, 2.1% hits; note: nearly all actives have a fitted effect of over 60% in size
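Reporter: ARE-Fluc in A549. Exposure: 18-24 h, 37 °C, 5% CO2, 5% FBS OPTI-MEM. Readouts: fluorescent cytotoxicity (CellTiter-Fluor), then luminescent Nrf2 signal after BugLite.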
HepG2 tox – counter-screen for TGF-b inhibitors: cytotoxicity in HepG2 cells. 410,000 compounds, 0.76% hits. HepG2 CAGA-GFP viability, ATP luminescence, 18 h. Potency, µM (highest dose often 46.1 µM), hits mostly cytotoxic
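HepG2 CAGA-GFP cells (1000/well, DMEM with 1% FBS) received compound, then TGF-beta at 500 pg/mL final, and were incubated 18 hours at 37 degrees C. Viability was read by CellTiter-Glo luminescence. Media-only wells were set as complete cell-killing and DMSO as no toxicity.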
FLuc enzyme inh – blocks purified firefly luciferase in Nrf2 counterscreen; shares compounds with Nrf2 inh; purified firefly luciferase, luminescence inhibition; Potency, µM (titrated, usually from 57.5 µM), usual class: inhibitors; 1,400 compounds, 4% hits; note: nearly all actives have a fitted effect of over 65% in size
Target sequence (P08659 whole entry, looked up): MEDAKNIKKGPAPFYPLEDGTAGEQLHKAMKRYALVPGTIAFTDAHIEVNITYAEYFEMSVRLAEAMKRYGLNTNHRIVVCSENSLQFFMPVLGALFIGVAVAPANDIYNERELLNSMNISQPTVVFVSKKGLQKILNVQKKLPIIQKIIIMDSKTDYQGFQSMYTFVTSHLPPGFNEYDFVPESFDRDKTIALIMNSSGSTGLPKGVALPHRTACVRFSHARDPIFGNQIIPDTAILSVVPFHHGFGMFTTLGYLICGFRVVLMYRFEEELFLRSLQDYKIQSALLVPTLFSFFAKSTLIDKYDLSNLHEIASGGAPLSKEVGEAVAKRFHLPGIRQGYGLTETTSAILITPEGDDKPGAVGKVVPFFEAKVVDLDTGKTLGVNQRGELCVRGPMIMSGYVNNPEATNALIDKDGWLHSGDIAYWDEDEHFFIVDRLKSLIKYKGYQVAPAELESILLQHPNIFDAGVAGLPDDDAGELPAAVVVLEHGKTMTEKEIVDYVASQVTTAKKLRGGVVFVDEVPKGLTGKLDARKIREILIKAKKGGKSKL
A549 tox-2 – counter-screen for Nrf2 inhibitors: cytotoxicity in A549 ARE cells; shares compounds with Nrf2 inh; A549 ARE-Fluc cells, cytotoxicity counterscreen; Potency, µM (titrated, usually from 46.1 µM), hits mostly inhibitors; 1,400 compounds, 2% hits; AID 720523;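 note: cells exposed to compounds for 18 to 24 hours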
ARE-Fluc inh – confirmation of Nrf2 inhibitors in A549 ARE reporter cells; shares compounds with Nrf2 inh; A549 ARE-firefly luciferase reporter, luminescence; Potency, µM (series often up to 46.1 µM), hits mostly inhibitors; 1,400 compounds, 74% hits; note: nearly all actives have a fitted effect of over 65% in size
Numbers stand for hits; 0 = inactive; ? = inconclusive; - = no result shown. Most compounds without a hit are left out; they make up all but 3.8% or so of the library. Calls come from the whole dose curve; as a rule, active = well fitted curve in the direction sought with a large enough effect; inconclusive = small, poorly fitted or top-dose-only effect, or another doubt; inactive = no such curve, though single readings can be large; an effect the other way counts as inactive or inconclusive.

SMILES	A549 tox-1	ATXN2 expr inh	S2 tox	TGFb inhibitor	Nrf2 inh	HepG2 tox	FLuc enzyme inh	A549 tox-2	ARE-Fluc inh
CCC(=NCCc1c[nH]c2ccccc12)c1c(O)n(C)c(=O)n(C)c1=O	?	0	0	0	9.2µM	0	0	0	-
C[C@]12CC[C@H](O)C[C@H]1CC[C@@H]1[C@@H]2CC[C@]2(C)[C@@H](C3=CC(=O)OC3)CC[C@]12O	?	0.316µM	?	?	0.259µM	0	0	?	0.206µM
O=Cc1cn(CCCOc2ccccc2)c2ccccc12	0	0	0	?	0	0	-	-	-
COc1ccc(-c2c3c(=O)n(C)c(=O)n(C)c3c3n2-c2ccccc2NC3c2ccccc2OC)cc1 (configuration not stated)	0	0	0	?	0	0	-	-	-
O=C(Nc1ccc(OC(=O)N2CCCCC2)cc1)N1CCOCC1	0	?	0	0	9.2µM	0	0	0	5.17µM
O=C(CC1CCCCC1)N1CCC(c2nc(-c3ccc(S(=O)(=O)N4CCCC4)cc3)no2)CC1	0	?	?	0	21µM	0	-	-	-
c1ccc(N2CCNCC2)cc1	-	0	0	-	-	-	-	-	-
COc1cc([C@@H]2c3cc4c(c(O)c3C[C@H]3COC(=O)[C@@H]32)OCO4)cc(OC)c1OC	0	-	-	?	?	0	-	-	-
CCC(=NC(C)c1ccccc1)c1c(O)n(C)c(=O)n(C)c1=O (configuration not stated)	0	0	0	0	5.8µM	0	0	0	7.3µM
CC12CCC(O)CC1CCC1C2CCC2(C)C(C3=CC(=O)OC3)C(O)CC12O (configuration not stated)	?	?	?	10µM	1.84µM	0	0	?	-
CC(=O)c1c(O)n(-c2cccc(Cl)c2)c(=O)[nH]c1=O (tested in a mixture with another compound)	0	0	0	0	0	0	-	-	-
C[C@H]1CCC/C=C/C2C[C@H](O)CC2[C@H](O)/C=C/C(=O)O1 (some centres not stated)	?	?	?	0.1µM	0.146µM	0	0	?	-
CC(=O)OC1C(O)C(C)OC(OC2C(OC(=O)C3CCC4C(C3)OC3(CC(OC(=O)/C=C/c5ccccc5)C(C)CO3)C43CO3)OC(C)C(O)C2OC(C)=O)C1O (configuration not stated)	?	0.21µM	?	?	0.023µM	0	0	0	6.5µM
Cc1cc2ccccc2n1-c1ccc(C(=O)N2CCC(C(=O)NCc3ccc(Cl)cc3)CC2)s1	0	-	-	?	7.31µM	0	0	0	8.2µM
CCCNC(=O)N1[C@H]2CC[C@@H]1C(C(=O)OC)=C(c1ccc(OC)c(OC)c1)C2	0	0	?	0	0	0	-	-	-
CS(=O)(=O)N1Cc2ccccc2-n2nncc2C1	0	0	0	0	0	0	-	-	-
Cc1cccc(C)c1-n1nnnc1C(CCc1ccccc1)N1CCC(n2c(=O)[nH]c3ccccc32)CC1 (configuration not stated)	-	?	?	?	-	0	-	-	-
C[C@@H]1CN([C@H](C)CO)S(=O)(=O)c2ccc(C#Cc3cccc(F)c3)cc2O[C@@H]1CN(C)C(=O)CN1CCOCC1	-	?	20µM	?	-	0	-	-	-
N[C@@H](Cc1ccc(Oc2cc(I)c(O)c(I)c2)c(I)c1)C(=O)O	-	0	0	-	-	-	-	-	-
CC(=O)N1CCCc2cc(S(=O)(=O)N3CCCC(C(=O)Nc4cccc(F)c4)C3)ccc21 (configuration not stated)	0	0	0	?	9.2µM	0	0	0	-
Cn1c(-c2ccccc2)c(P(=S)(c2ccccc2)c2ccccc2)c2ccccc21	0	-	-	-	0	-	-	-	-
Cc1cc(/C=C/c2ccnc3ccccc23)ccc1N(CCCl)CCCl	-	-	-	0	-	0	-	-	-
CN(C)c1ccc(/C=C/C=C2/C(=O)NC(=O)N(c3ccccc3)C2=O)cc1	0	?	-	0	?	0	-	-	-
